Data reported in ChEMBL document CHEMBL3988442, “University of Dundee, Small-Polar-MMV Screening Library” (2021).
The campaign covered roughly 69,000 compounds. About 950 (1.4%) showed an effect of 50% or more. What follows is part of a selection rich in strong results, with near analogues and random picks from the rest.

What follows are molecules tested on Mycobacterium tuberculosis (assay: Cornell M. t heat shock assay; also: in the data most compounds retested in dose-response had high values).
Type: functional, organism-based
Set-up: dose or concentration left out as unconfirmed

| SMILES | Percent Effect |
| --- | --- |
| CCC(C)NC(=O)CS(=O)(=O)Cc1nc(-c2cccs2)no1 (stereo unspecified) | 65.94% |
| CC(C)CN1CC[C@H](c2nnc(COc3ccc(F)cc3)o2)C1 | 15.46% |
| O=C(Cc1ccc(F)cc1)N1CCn2cc(Cn3cccn3)nc2C1.O=C(O)C(F)(F)F | 1.862% |
| Cl.Fc1cccc(F)c1Cn1c(C2CCNCC2)cc2cccnc21 | -5.947% |
| Cc1noc(NC(=O)c2ccc(Br)s2)n1 | 103.3% |
| O=C(c1csc2nc(-c3ccc(Cl)cc3)cn12)N1CCCC(CO)C1 (stereo unspecified) | 17.74% |
| Cc1cc(N2CCOCC2)ccc1NC(C)c1nc(C(C)C)no1 (stereo unspecified) | 45.07% |
| CC(C)Oc1ccc(CN2CCC(Cc3nnc(CO)n3C)CC2)cc1 | -21.53% |
| CCCc1cncnc1N1CCC(NCc2ccc(O)cc2)CC1 | -4.464% |
| O=C(NC1CC1)N1CCC2(CC1)C(=O)NCCN2Cc1ccccc1.O=C(O)C(F)(F)F | 5.553% |
| CCc1c(C)sc(NC(=O)CN2CCN(CC)CC2)c1C(=O)OC | 103.2% |
| COc1ccc(Cl)cc1CNCCCn1ccnc1 | 13.48% |
| CNC(=O)CN1CCOCC2(CCCN(Cc3ccsc3)C2)C1.O=C(O)C(F)(F)F.O=C(O)C(F)(F)F (stereo unspecified) | -10.69% |
| CCCN(Cc1ccccn1)Cc1ccccc1OC | 31.04% |
| Cn1cc(N2CC3(COCCN(Cc4ccccn4)C3)OCC2=O)cn1.O=C(O)C(F)(F)F (stereo unspecified) | -20.33% |
| COC1CN(C(=O)OCC(C)C)CCC(=O)N(C)c2ccccc21 (stereo unspecified) | 53.04% |
| CCCC1CCCN(Cc2csc(-c3ncccn3)n2)CC1 (stereo unspecified) | 31.96% |
| CCc1[nH]c2c(CNC(=O)C3CNC(=O)C3)cc(C)cc2c1C (stereo unspecified) | 7.867% |
| CS(=O)(=O)N1C[C@@H]2CC[C@H](C1)N(Cc1ccsc1)C2 | 18.67% |
| CCc1c(C)sc2ncnc(N3C[C@H](O)[C@@H](N4CCCC4)C3)c12 | 59.45% |
| CCC(C)NS(=O)(=O)Cc1cccc(NC(=O)C2=CCCC2)c1 (stereo unspecified) | 26.24% |
| Cc1cnc(N2CCc3c(CNc4ccnc(C)n4)cncc3C2)nc1.Cl | 12.07% |

| SMILES | Percent Effect |
| --- | --- |
| CCc1noc(CNc2c(F)cccc2-n2cccn2)n1 | -3.038% |
| CCOC(=O)NCc1nn(CCN2CCCC2)c(=O)c2ccccc12 | 74.86% |
| O=C(O)C(F)(F)F.O=C(O)C(F)(F)F.c1cc(CO[C@@H]2CC[C@H]3[C@H]2OCCN3CC2CCOCC2)ccn1 | -2.91% |
| CC(C)(C)c1nc(CNC2CCCN(c3cccnn3)C2)no1 (stereo unspecified) | 53.11% |
| O=C(O)C(F)(F)F.O=C([C@H]1C[C@@H]2CCN(C3CCOCC3)C[C@H]2O1)N1CCCC1 | -29.11% |
| Cc1noc(C)c1CCC(=O)NCCc1cccs1 | 11.5% |
| CCOC1COC2(CCN(CC3CC3)CC2)C1.O=C(O)C(F)(F)F (stereo unspecified) | -11.36% |
| COc1c[nH]c(C(=O)Nc2nc(C(C)(C)C)cs2)cc1=O | 39.24% |
| Cc1ccsc1CN1C[C@@H]2COC[C@]2(COCC(=O)N(C)C)C1.O=C(O)C(F)(F)F | -23.94% |
| Cc1cc(N[C@H]2CCCN(Cc3ccccc3)C2)n2nc(C)cc2n1 | 37.52% |
| CCCc1noc(CS(=O)(=O)CC(=O)NC(C)CCC)n1 (stereo unspecified) | 60.91% |
| Cc1ccccc1-n1cc(-c2ccnc(N3CCCC(O)C3)n2)cn1 (stereo unspecified) | 0.7216% |
| O=C(O)C(F)(F)F.O=C(O)C(F)(F)F.c1cc(CO[C@@H]2CN(Cc3ccoc3)[C@@H]3CCCO[C@@H]32)ccn1 | 21.84% |
| Cc1ccoc1C(=O)N1CCn2nnc(COc3cccnc3)c2C1.O=C(O)C(F)(F)F | -27.69% |
| Cc1cn2c(n1)C(CNCc1ccc(C)s1)CCC2 (stereo unspecified) | -22.18% |
| Cc1nc(N2CCCC2)nc2c1CCN(Cc1nccn1C)CC2.O=C(O)C(F)(F)F | -10.58% |
| O=C(NC[C@]12COC[C@H]1CN(C1CCOCC1)C2)c1ccco1.O=C(O)C(F)(F)F | -7.738% |
| O=C(O)C(F)(F)F.O=C1N(Cc2cccnc2)CCC12CCCN(c1ncc(F)cn1)C2 (stereo unspecified) | 4.445% |
| CC(C)Cn1cncc1CNC(=O)c1cccc(CC2CCNCC2)c1 | -17.32% |
| O=C(Cc1c[nH]c2ccccc12)N1CCN(C(=O)c2ccoc2)CC1 | 3.224% |
| CCS(=O)(=O)N1CC(=O)N(CCOc2ccccc2)CC(O)C1 (stereo unspecified) | -13.04% |
| CN1C[C@@H]2CC[C@H](CC1=O)N2C(=O)c1cc2ccccc2[nH]c1=O | 6.279% |

| SMILES | Percent Effect |
| --- | --- |
| CC1=C(C#N)C(=O)NC(=O)/C1=C\c1c(C)nn(-c2ccc(Cl)cc2)c1O | -14.1% |
| O=C(CN1C(=O)CCNC1=O)N1CCOC(c2ccc(F)cc2)C1 (stereo unspecified) | 12.93% |
| O=C(O)C(F)(F)F.O=C(O)C(F)(F)F.O=C(c1ccncc1)N1CC[C@@H]2CN(C3CCOCC3)CCO[C@@H]2C1 | 7.278% |
| Cc1cccc(CN2CC3(CCN(C(=O)N(C)C)CC3)OCC2=O)n1.O=C(O)C(F)(F)F | -24.23% |
| CCCn1cc(-c2cc(-c3cnc(OC)nc3)c(C#N)c(N)n2)c(C)n1 | 100.5% |
| Fc1cnc(N2C[C@@H](OCC3CCOCC3)[C@H]3OCCC[C@H]32)nc1.O=C(O)C(F)(F)F | 41.59% |
| CN1CCCc2cc(-c3cncn3CCNC3CCS(=O)(=O)C3)ccc21.Cl (stereo unspecified) | -0.7285% |
| COC(=O)N1CCC(Nc2cccc(F)c2C#N)CC1 | 83.06% |
| CCOc1ccccc1CNC(=O)Cn1ccc2c(C)nn(C)c2c1=O | 9.293% |
| CN(C(=O)C1CCOCC1)[C@@H]1CCC[C@@H](N2CCOCC2)[C@@H]1O | -10.17% |
| Cc1ccc(CN2C[C@H]3C[C@H](C(=O)Nc4cccnc4)[C@@H](C2)O3)cc1 | 0.4433% |
| Cc1ccc(N2CCC(c3cc(Cc4ccccc4)n[nH]3)CC2)nn1 | 6.303% |
| Cc1nc(COC[C@@H]2CC[C@H]3[C@H](CCN3c3ncccn3)O2)cs1.O=C(O)C(F)(F)F | 3.819% |
| COc1c(C)cnc(CNCC(C)C)c1C | -4.994% |
| CC(C)Nc1ccnc(N2Cc3cnc(C(C)(C)C)nc3C2)n1 | 52.72% |
| Cc1cccnc1C(Cc1ccsc1)NC(=O)Cn1cccnc1=O (stereo unspecified) | -0.9287% |
| CC1CN(CC(=O)NC2CCCC2)CCN1c1ccc2nncn2n1 (stereo unspecified) | 176.2% |
| Cc1ccc(CN2CCc3onc(C(=O)Nc4cccnc4)c3C2)o1.O=C(O)C(F)(F)F.O=C(O)C(F)(F)F | 26.18% |
| COc1ccc(CN2CCC3(CC2)CC(CC(=O)NC(C)C)CO3)cc1.O=C(O)C(F)(F)F (stereo unspecified) | 0.5964% |
| CCc1cn[nH]c1C1CCN(c2cc(C)c3ccc(OC)cc3n2)CC1 | -17.8% |
| Cn1ccc(NC(=O)CN2C[C@H]3CC[C@@H]2CN(Cc2ccccn2)C3)n1 | -21.74% |
| CCc1nc(N)nc(N2CCCC3(CN(C)C(=O)O3)C2)c1C (stereo unspecified) | -1.052% |

| SMILES | Percent Effect |
| --- | --- |
| COCCCNC(=O)Cn1c(-c2cccc(Cl)c2)nc(C)cc1=O | 10.79% |
| CCOCC(=O)NCCCn1ccnc1-c1ccccc1 | 0.7963% |
| CN(CCO)C[C@@H]1CN(C2CCN(c3ccccc3Cl)CC2)C[C@@H]1CO | 81.68% |
| c1ccc2c(c1)CCN(c1ncnc3sc4c(c13)CCNC4)C2 | 12.7% |
| COc1cc(C)cc(C(C(=O)O)N(C)Cc2ccon2)c1OC (stereo unspecified) | 14.77% |
| COC(=O)CNC(=O)CC1COc2ccc(C(=O)N(C)C)cc2N1C (stereo unspecified) | 7.778% |
| N#Cc1cccnc1NCc1ccc(S(=O)(=O)NC2CC2)cc1 | 26.85% |
| CS(=O)(=O)N1CCCC1c1cccc(Cc2ccccc2F)n1 (stereo unspecified) | -7.758% |
| Cc1ccc(C)c(CSc2nnc(C(N)Cc3ccccc3)o2)c1.Cl (stereo unspecified) | -13.89% |
| CC(C)c1nc(CN2CCCCC2)cs1 | 0.8394% |
| CC[C@]12CN3C[C@](C)(CN(C1)C3c1[nH]c(=O)[nH]c(=O)c1C)C2=O (stereo partly specified) | 68.87% |
| Fc1ccc2[nH]c(C3CCCN3CCCn3cccn3)nc2c1 (stereo unspecified) | -23.88% |
| Cc1c(NCc2ccccc2C#N)cccc1-n1cnnn1 | 16.44% |
| CC1(C)Cc2cc(-c3cncn3CCNC3CCS(=O)(=O)C3)ccc2O1.Cl (stereo unspecified) | 8.949% |
| COCCN(C(=O)c1ccccn1)c1nc2c(s1)CCc1c-2cnn1C | 15.96% |
| Cn1cc(-c2nc(CN3CCc4c(ncn4C4CC4)C3)cs2)cn1 | 19.08% |
| CNC(=O)CN1CCOCC2(CN(CCC(F)(F)F)CCO2)C1.O=C(O)C(F)(F)F.O=C(O)C(F)(F)F (stereo unspecified) | -25.1% |
| COCC(=O)NCc1cc(=O)n2c(n1)CN(CC1CC1)CCC2.O=C(O)C(F)(F)F | 0.2802% |
| CCn1ccc(-c2cc(NCCCOc3cccc(C)c3)nc(C)n2)n1 | 104.2% |
| Cc1cc(CCC2CN(CC3(O)CCCCC3)CCO2)ncn1 (stereo unspecified) | -44.25% |
